60 compounds from PubChem BioAssay AID1527 (The Scripps Research Institute Molecular Screening Center, 2009) can be followed below.

Molecules are shown by their SMILES. In all, about 290,000 compounds went through this assay and about 2,600 (0.9%) were called active. This excerpt belongs to a sample that is enriched for actives. Values without a mark were called inactive.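 Rule for the calls: active = inhibition above the mean of all tested compounds plus 3 SD, cutoff set per screening run (cut at about 7.5% in these data); inactive = the rest.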

What is called inhibition is the drop in the measured response relative to a control, in per cent.

This test has as its system VIM-2 metallo-beta-lactamase (Pseudomonas aeruginosa). Briefly: VIM-2 metallo-beta-lactamase inhibitors, primary screen, biochemical, epi-absorbance readout, Pseudomonas aeruginosa enzyme (AID 1527).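 Note: red hydrolysis product quenches plate fluorescence so inhibitors raise well fluorescence; 0% = enzyme with DMSO and 100% = DMSO without enzyme.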 To be noted: purified VIM-2, nitrocefin hydrolysis, epi-absorbance fluorescence; at 5.6 µM; stronger effect = higher value.
As to `COc1ccc(C(=O)N/N=c2\oc3ccccc3cc2C(N)=O)cc1`, the inhibition is -2.23%.

Consider `Cc1[nH]n(-c2ccccc2)c(=O)c1N=Nc1ccccc1C(=O)N1CCCCC1`, for which the inhibition is -0.74%.

Consider `COC(=O)c1ccc(NC(=O)c2cc3c(CO)cnc(C)c3oc2=Nc2cccc(C(N)=O)c2)cc1`, for which the inhibition is -0.03%.

As to `C/C(=N\Nc1ccc(S(N)(=O)=O)cc1[N+](=O)[O-])c1cccs1`, the inhibition was 11.9% (active).

With `O=S(=O)(NC1CCCCC1N1CCCCC1)c1ccc(Cl)cc1` (stereo not given), the inhibition was -1.53%.

For the compound `COc1ccccc1CCNS(=O)(=O)c1cc2c3c(c1)C(C)C(=O)N3CCC2` (stereo not given), the inhibition is 1.4%.

Regarding `Cc1nc2ccccc2c2oc(C(=O)NCCCN3CCC(C)CC3)cc12`, the inhibition is 16.2% (active).

As to `COc1ccc(CNc2cc(C)cc(C)c2)cc1OC`, the inhibition was -0.65%.

As for `Cc1noc(C)c1CSCC(=O)N(CCC(C)C)c1c(N)n(Cc2ccccc2)c(=O)[nH]c1=O`, the inhibition is -3.06%.

In the case of `Cc1ccc(CNC(=O)C2CCCN2S(=O)(=O)c2ccc3c(c2)C(C)(C)C(=O)N3C)cc1` (stereo not given), the inhibition is -0.78%.

As for `O=C(O)CS/C(=C\c1ccc(F)cc1)c1nc2ccccc2s1`, the inhibition is 2.23%.

Regarding `COc1cc(CN2CCCC(C(=O)c3ccc(SC)cc3)C2)cc(Cl)c1O` (stereo not given), the inhibition was -0.31%.

As for `CC(Oc1cc2oc(=O)c3c(c2cc1Cl)CCCC3)C(=O)NCc1ccncc1` (stereo not given), the inhibition is 7.79% (active).

For the compound `COc1ccc(S(=O)(=O)N(CC(=O)NCc2ccco2)c2ccc(F)cc2)cc1`, the inhibition was -4.2%.

As to `O=C(NCCCN1CCOCC1)c1cc2c(s1)CCC2`, the inhibition is -5.51%.

On to `O=C(Nc1nnc(C2CC2)s1)c1cc(Cl)sc1Cl`, for which the inhibition is -3.26%.

Regarding `CC(=O)Nc1ccc(-c2nc3ccccc3o2)cc1`, the inhibition was -1.18%.

Turning to `CCCNC(=O)CCc1c(C)nc2c(c(C)nn2-c2ccccc2)c1C`, the inhibition was -3.85%.

Turning to `O=C(O)CC/C(=C\c1cc2c(cc1Br)OCO2)c1nc2ccccc2s1`, the inhibition was 7.92% (active).

On to `Cc1cccc(N(C)C(=O)c2cc3c(=O)[nH]c4ccc(C)cc4c3s2)c1`, for which the inhibition was -1.79%.

Regarding `N#Cc1ccc(S(=O)(=O)NCC(=O)OCC(=O)NCCc2ccccc2)cc1`, the inhibition was -2%.

Consider `CN1CCN(Cc2c(O)ccc3c2oc(=O)c2ccccc23)CC1`, for which the inhibition was 12% (active).

For the compound `Nc1nnc2c(C(F)(F)F)nc3ccccc3n12`, the inhibition was 14.8% (active).

As to `C=CCc1ccc(OCCOc2cccc(/C=N/n3cnnc3)c2)c(OC)c1`, the inhibition was 0.81%.

As to `O=c1oc2ccccc2c(NC2CCCCC2)c1NS(=O)(=O)c1ccc(Cl)cc1`, the inhibition was -2.68%.

As to `Cc1cccn2c(=O)c3cc(C(=O)NCCN4CCOCC4)c(=N)n(Cc4cccnc4)c3nc12`, the inhibition was 4.67%.

In the case of `NC(=O)C1CCN(C(=O)COc2ccc3c4c(c(=O)oc3c2)CCC4)CC1`, the inhibition is 14.1% (active).

As to `COc1ccccc1NC(=O)C1CCN(C(=O)c2ccc(C(C)(C)C)cc2)CC1`, the inhibition is -0.92%.

As for `CC(=O)c1nc2ccccc2n1Cc1ccccc1`, the inhibition is -0.19%.

As to `Cc1cccc(C)c1NC(=O)CS(=O)CC(=O)N1CCN(c2ccccc2)CC1` (stereo not given), the inhibition is -3.23%.

With `Cc1ccc(S(=O)(=O)N(CC(=O)NCCSC2CCCCC2)c2ccccc2F)cc1`, the inhibition was -2.1%.

For `O=C1N=C(N2CCc3ccccc3C2)S/C1=C\c1ccc(O)cc1`, the inhibition was 0.39%.

As to `Nc1cccc2c1C(=O)N(Cc1nnc(-c3ccccc3Br)o1)C2=O`, the inhibition was 13.6% (active).

Turning to `COc1ccc(Cc2nnc(NC(=O)Cc3cccs3)s2)cc1`, the inhibition was -3.71%.

Consider `CCC(CC)c1nnc(NS(=O)(=O)Cc2ccccc2)s1`, for which the inhibition was -1.98%.

Consider `CN1CCN(c2nc(Nc3ccc(O)cc3)nc3ccccc23)CC1`, for which the inhibition is 12.2% (active).

`CCn1cc(C(=O)NCCO)c(=O)c2cc(F)c(N3CCN(C)CC3)cc21`: the inhibition was 1.17%.

For `O=C(Nn1c(SCc2ccc([N+](=O)[O-])cc2)nc2ccccc2c1=O)c1ccc(F)cc1`, the inhibition was 1.03%.

Regarding `Cc1cccc(N2C(=O)c3cccnc3C2=O)c1`, the inhibition was -0.49%.

As to `CCOc1c(OC)cccc1C(=O)NCC1(c2ccccc2)CCCC1`, the inhibition was -2.24%.

With `CCC1CCCCN1CCCNC(=O)Cn1nc(-c2ccccc2)ccc1=O` (stereo not given), the inhibition is -1.79%.

In the case of `COCCCC1CCN(C(=O)C2CCC(=O)N(C3CCCCCC3)C2)CC1` (stereo not given), the inhibition is -3.17%.

Consider `O=C(c1ccco1)N1CCN(C(=O)c2cc(-c3ccccc3F)no2)CC1`, for which the inhibition is -2.41%.

Consider `CCCn1c(SCC(=O)c2ccc3c(c2)OCCO3)nnc1C(C)C`, for which the inhibition was 9.77% (active).

For the compound `CSCC[C@H](NC(=O)OC(C)(C)C)C(=O)N/N=C/c1cc2ccc(C)cc2nc1Cl`, the inhibition was 0.5%.

Turning to `CCOC(=O)N1CCN(C(=O)C2CCN(c3ncnc4c3sc3cccc(F)c34)CC2)CC1`, the inhibition is 17.8% (active).

Take `NS(=O)(=O)c1ccc(NC(=O)COC(=O)c2cc3ccccc3oc2=O)cc1`: the inhibition was 0.95%.

For the compound `COc1cc(-c2nnn(CC(=O)NCc3ccccc3)n2)cc(OC)c1OC`, the inhibition is -0.9%.

Turning to `COc1ccc(S(=O)(=O)N2CCN(C)CC2)c(C)c1`, the inhibition was 1.39%.

As to `COc1cc(OC)c(NS(=O)(=O)c2cn(C)cn2)cc1Cl`, the inhibition is -2.52%.

On to `C[C@H](NC(=O)[C@@H]1Cc2ccccc2CN1C(=O)OC(C)(C)C)C(=O)NC1CCCC1`, for which the inhibition was -2.43%.

As to `Cc1cccc(NC(=O)C2CCCN(C(=O)NCc3ccccc3)C2)c1C` (stereo not given), the inhibition was 0.69%.

With `COc1ccc(C(=O)C2CCCN(C(=O)c3cc(C)on3)C2)cc1F` (stereo not given), the inhibition was -2.54%.

As for `C[C@@H](Nc1nc(-c2ccccc2)nc2c1oc1ccccc12)C(=O)O`, the inhibition was -1.13%.

In the case of `O=C1c2ccccc2C(=O)c2c1cccc2N1CCN(Cc2ccccc2)CC1`, the inhibition was -2.44%.

Regarding `COc1ccc(S(=O)(=O)NC(C)C(=O)NCc2ccncc2)cc1Cl` (stereo not given), the inhibition was -2.14%.

As for `Cc1cc(C)n2nc(C(=O)NC(C)(C)C)nc2n1`, the inhibition is -3.78%.

With `Cc1cccn2cc(-c3cccc(S(=O)(=O)N4CCCCC4)c3)nc12`, the inhibition is -0.51%.

On to `COc1cccc(N(C(=O)c2snc(C(N)=O)c2N)C(C(=O)NCC2CCCO2)c2c[nH]c3ccccc23)c1` (stereo not given), for which the inhibition is -0.46%.

For `CN1CCN(c2ccc(NC(=O)COc3ccc(Cl)cc3Cl)cc2)CC1`, the inhibition is 11.7% (active).
